# Source: the supplement of paper PMC6411743
# ± gives the standard deviation of the averaged measurements. Of roughly 6,500 targets only a part is listed; those with the largest changes were picked by preference.
# Assays:
# Assay in all cases: NP40-soluble protein abundance relative to vehicle (solubility fold change) (ratio); higher = more soluble protein in presence of ATP
# ALG5 = biological target: T1, ALG5 (UniProt Q9Y673)
# T1 sequence (whole entry): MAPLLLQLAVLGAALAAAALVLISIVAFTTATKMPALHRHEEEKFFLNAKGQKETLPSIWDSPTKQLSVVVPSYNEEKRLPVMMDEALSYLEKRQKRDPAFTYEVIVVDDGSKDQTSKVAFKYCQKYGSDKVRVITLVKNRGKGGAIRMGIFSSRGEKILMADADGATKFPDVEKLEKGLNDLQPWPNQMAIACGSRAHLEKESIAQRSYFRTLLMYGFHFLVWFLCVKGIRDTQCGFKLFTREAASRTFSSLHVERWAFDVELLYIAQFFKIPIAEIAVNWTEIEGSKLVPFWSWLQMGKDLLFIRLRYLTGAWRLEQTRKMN
# Procedure, shortened: (§1)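 Data come from three independent experiments in which Dounce-homogenised Jurkat crude lysate was treated at eight concentrations from 0.1 to 10 mM. Treatment ran 10 min at room temperature and then 3 min at 37 °C, after which 0.8% NP40 and benzonase were added for 60 min at 4 °C before ultracentrifugation. The supernatant underwent TMT labelling and LC-MS/MS, and vsn-normalised intensities were expressed as fold change against the detergent-processed vehicle in each replicate.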
# DDX52 = biological target: T2, DDX52 (UniProt Q9Y2R4)
# T2 sequence (whole entry): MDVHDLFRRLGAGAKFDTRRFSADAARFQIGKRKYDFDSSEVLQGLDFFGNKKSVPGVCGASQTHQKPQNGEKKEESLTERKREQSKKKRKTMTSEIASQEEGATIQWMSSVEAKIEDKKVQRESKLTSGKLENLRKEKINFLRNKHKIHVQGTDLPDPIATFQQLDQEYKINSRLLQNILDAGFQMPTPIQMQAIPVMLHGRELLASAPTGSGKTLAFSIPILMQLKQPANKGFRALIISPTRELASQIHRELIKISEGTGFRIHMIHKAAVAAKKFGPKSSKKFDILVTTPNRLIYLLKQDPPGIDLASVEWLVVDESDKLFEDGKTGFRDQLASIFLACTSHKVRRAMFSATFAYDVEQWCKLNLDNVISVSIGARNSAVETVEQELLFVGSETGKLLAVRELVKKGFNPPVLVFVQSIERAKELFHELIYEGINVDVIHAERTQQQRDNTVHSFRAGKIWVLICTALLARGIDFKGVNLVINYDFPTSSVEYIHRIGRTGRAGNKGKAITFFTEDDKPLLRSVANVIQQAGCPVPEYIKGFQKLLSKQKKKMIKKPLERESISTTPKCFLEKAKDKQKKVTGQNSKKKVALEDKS
# Procedure, shortened: as §1
# FHOD1 = biological target: T3, FHOD1 (UniProt Q9Y613)
# T3 sequence (whole entry): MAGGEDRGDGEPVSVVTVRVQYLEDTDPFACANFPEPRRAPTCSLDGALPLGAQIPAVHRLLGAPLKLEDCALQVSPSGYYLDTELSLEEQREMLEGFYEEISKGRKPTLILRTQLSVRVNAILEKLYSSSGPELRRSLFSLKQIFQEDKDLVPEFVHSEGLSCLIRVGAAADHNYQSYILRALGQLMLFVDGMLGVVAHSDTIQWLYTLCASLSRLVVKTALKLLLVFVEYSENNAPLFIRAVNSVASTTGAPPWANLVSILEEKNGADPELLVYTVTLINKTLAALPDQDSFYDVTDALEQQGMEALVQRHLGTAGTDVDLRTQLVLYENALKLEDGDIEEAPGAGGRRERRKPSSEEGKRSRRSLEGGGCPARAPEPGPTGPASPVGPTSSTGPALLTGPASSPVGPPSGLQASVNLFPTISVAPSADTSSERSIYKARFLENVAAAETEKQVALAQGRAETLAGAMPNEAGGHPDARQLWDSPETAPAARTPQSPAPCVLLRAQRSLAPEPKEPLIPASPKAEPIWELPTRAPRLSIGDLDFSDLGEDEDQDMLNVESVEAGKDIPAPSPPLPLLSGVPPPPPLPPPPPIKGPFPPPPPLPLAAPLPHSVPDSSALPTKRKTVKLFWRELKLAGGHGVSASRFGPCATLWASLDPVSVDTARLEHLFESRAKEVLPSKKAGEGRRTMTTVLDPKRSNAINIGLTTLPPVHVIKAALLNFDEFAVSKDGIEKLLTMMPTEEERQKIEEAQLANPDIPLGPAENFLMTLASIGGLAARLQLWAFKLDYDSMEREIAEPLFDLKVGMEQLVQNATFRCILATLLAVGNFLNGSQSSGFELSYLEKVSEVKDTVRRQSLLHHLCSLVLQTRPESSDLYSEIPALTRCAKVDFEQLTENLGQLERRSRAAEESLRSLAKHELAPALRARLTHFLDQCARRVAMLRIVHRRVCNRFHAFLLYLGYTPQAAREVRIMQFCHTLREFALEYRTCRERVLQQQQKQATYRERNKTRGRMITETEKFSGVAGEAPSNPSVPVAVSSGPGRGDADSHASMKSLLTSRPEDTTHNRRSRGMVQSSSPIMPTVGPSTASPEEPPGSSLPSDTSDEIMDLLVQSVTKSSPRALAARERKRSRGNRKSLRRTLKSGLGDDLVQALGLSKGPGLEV
# Procedure, shortened: as §1
# UniProt Q9Y6I3|Q9Y6I3-3 = biological target: T4, UniProt Q9Y6I3|Q9Y6I3-3
# T4 sequence (whole entry): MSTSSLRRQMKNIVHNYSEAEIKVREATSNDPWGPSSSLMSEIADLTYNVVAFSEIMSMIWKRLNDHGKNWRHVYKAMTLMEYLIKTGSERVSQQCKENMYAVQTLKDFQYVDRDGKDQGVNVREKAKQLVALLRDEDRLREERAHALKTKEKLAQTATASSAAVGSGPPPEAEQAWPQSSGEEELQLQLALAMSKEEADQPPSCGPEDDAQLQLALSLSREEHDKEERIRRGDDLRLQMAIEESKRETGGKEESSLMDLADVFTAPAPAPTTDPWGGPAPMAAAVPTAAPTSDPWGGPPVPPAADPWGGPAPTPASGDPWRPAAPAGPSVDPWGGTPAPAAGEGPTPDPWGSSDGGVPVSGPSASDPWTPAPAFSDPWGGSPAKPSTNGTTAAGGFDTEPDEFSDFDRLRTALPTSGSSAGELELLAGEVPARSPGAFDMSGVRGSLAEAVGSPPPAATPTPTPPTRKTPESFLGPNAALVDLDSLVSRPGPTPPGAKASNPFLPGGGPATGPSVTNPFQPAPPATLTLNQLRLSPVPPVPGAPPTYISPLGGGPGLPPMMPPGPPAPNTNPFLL
# Procedure, shortened: as §1
# [1] = biological target: T5, UniProt Q9Y6M7-13|Q9Y6M7-6|Q9Y6M7-9|Q9Y6M7-5|A0A0A0MST8
# T5 sequence (whole entry): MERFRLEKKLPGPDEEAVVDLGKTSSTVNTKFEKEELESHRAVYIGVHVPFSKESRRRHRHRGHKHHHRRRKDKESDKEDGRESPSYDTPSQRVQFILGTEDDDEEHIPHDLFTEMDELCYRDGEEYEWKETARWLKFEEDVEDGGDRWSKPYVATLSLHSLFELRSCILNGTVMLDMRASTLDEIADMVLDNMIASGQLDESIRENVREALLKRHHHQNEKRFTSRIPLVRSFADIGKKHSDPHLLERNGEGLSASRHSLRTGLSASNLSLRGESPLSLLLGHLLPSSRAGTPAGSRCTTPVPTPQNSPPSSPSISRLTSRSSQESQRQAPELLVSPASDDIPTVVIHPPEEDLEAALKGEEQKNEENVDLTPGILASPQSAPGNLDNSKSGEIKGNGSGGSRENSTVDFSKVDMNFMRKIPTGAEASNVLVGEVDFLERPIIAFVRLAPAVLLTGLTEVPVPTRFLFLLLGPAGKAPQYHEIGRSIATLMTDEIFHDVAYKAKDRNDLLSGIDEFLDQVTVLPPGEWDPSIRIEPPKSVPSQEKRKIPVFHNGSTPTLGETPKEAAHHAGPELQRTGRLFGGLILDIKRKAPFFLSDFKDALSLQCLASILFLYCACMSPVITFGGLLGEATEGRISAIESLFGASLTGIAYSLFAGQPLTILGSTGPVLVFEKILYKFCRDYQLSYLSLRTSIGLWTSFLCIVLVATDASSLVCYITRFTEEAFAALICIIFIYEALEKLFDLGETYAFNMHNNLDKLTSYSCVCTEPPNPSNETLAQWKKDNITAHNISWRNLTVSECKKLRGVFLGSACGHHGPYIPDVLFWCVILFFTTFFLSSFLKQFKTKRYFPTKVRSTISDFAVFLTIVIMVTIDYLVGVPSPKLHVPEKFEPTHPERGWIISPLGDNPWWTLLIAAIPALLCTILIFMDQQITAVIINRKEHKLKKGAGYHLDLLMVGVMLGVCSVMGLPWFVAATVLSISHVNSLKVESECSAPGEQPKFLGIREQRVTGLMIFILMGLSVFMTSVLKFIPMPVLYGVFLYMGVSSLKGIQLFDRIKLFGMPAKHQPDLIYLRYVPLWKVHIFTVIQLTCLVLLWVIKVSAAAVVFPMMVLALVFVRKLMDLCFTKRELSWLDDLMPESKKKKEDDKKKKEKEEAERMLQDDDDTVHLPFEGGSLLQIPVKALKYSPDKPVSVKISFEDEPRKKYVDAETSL
# Procedure, shortened: as §1
smiles,measurement,setting,value
Nc1ncnc2c1ncn2[C@@H]1O[C@H](COP(=O)(O)OP(=O)(O)OP(=O)(O)O)[C@@H](O)[C@H]1O [adenosine triphosphate],NP40-soluble protein abundance,ALG5; concentration: 1mM,1.03 ± 0.089
same,NP40-soluble protein abundance,ALG5; concentration: 2mM,1.02 ± 0.074
same,NP40-soluble protein abundance,ALG5; concentration: 4mM,1.03 ± 0.088
same,NP40-soluble protein abundance,ALG5; concentration: 6mM,0.97 ± 0.13
same,NP40-soluble protein abundance,ALG5; concentration: 8mM,1.03 ± 0.1
same,NP40-soluble protein abundance,ALG5; concentration: 10mM,1.02 ± 0.058
same,NP40-soluble protein abundance,DDX52; concentration: 1mM,1.11 ± 0.11
same,NP40-soluble protein abundance,DDX52; concentration: 2mM,1.16 ± 0.17
same,NP40-soluble protein abundance,DDX52; concentration: 4mM,1.31 ± 0.27
same,NP40-soluble protein abundance,DDX52; concentration: 6mM,1.41 ± 0.23
same,NP40-soluble protein abundance,DDX52; concentration: 8mM,1.51 ± 0.37
same,NP40-soluble protein abundance,DDX52; concentration: 10mM,1.71 ± 0.49
same,NP40-soluble protein abundance,FHOD1; concentration: 1mM,0.963 ± 0.062
same,NP40-soluble protein abundance,FHOD1; concentration: 2mM,1.01 ± 0.085
same,NP40-soluble protein abundance,FHOD1; concentration: 4mM,1.02 ± 0.058
same,NP40-soluble protein abundance,FHOD1; concentration: 6mM,1.01 ± 0.078
same,NP40-soluble protein abundance,FHOD1; concentration: 8mM,0.952 ± 0.068
same,NP40-soluble protein abundance,FHOD1; concentration: 10mM,0.96 ± 0.055
same,NP40-soluble protein abundance,UniProt Q9Y6I3|Q9Y6I3-3; concentration: 1mM,0.932 ± 0.045
same,NP40-soluble protein abundance,UniProt Q9Y6I3|Q9Y6I3-3; concentration: 2mM,0.915 ± 0.018
same,NP40-soluble protein abundance,UniProt Q9Y6I3|Q9Y6I3-3; concentration: 4mM,0.915 ± 0.023
same,NP40-soluble protein abundance,UniProt Q9Y6I3|Q9Y6I3-3; concentration: 6mM,0.927 ± 0.037
same,NP40-soluble protein abundance,UniProt Q9Y6I3|Q9Y6I3-3; concentration: 8mM,0.907 ± 0.029
same,NP40-soluble protein abundance,UniProt Q9Y6I3|Q9Y6I3-3; concentration: 10mM,0.894 ± 0.014
same,NP40-soluble protein abundance,[1]; concentration: 1mM,1.05 ± 0.022
same,NP40-soluble protein abundance,[1]; concentration: 2mM,1.03 ± 0.026
same,NP40-soluble protein abundance,[1]; concentration: 4mM,1.05 ± 0.036
same,NP40-soluble protein abundance,[1]; concentration: 6mM,1.04 ± 0.032
same,NP40-soluble protein abundance,[1]; concentration: 8mM,1.06 ± 0.024
same,NP40-soluble protein abundance,[1]; concentration: 10mM,1.02 ± 0.034
